About 83,000 compounds went through this panel and 20% of them were active in at least one assay; those are over-represented in the sample as a whole.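 Method: cells in 96-well plates; compound added at one concentration; 48 h incubation; percent growth measured; values under 10 scored active.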
Columns and labels:
Experiment in all cases: NCI-60 one-dose screen, 48 h (100 = growth as untreated, 0 = no growth, -100 = all killed)
Settings in all cases: 10 µM
DU-145 prostate = tested on: DU-145 prostate
K-562 leukemia = tested on: K-562 leukemia
MALME-3M melanoma = tested on: MALME-3M melanoma
MDA-MB-231 breast = tested on: MDA-MB-231 breast
RXF 393 renal = tested on: RXF 393 renal
SF-268 CNS = tested on: SF-268 CNS
SF-295 CNS = tested on: SF-295 CNS
SF-539 CNS = tested on: SF-539 CNS
UACC-257 melanoma = tested on: UACC-257 melanoma
M14 melanoma = tested on: M14 melanoma
HCT-15 colon = tested on: HCT-15 colon
HT29 colon = tested on: HT29 colon
SNB-75 CNS = tested on: SNB-75 CNS
SNB-19 CNS = tested on: SNB-19 CNS
U251 CNS = tested on: U251 CNS
PC-3 prostate = tested on: PC-3 prostate
SK-MEL-5 melanoma = tested on: SK-MEL-5 melanoma
UACC-62 melanoma = tested on: UACC-62 melanoma
LOX IMVI melanoma = tested on: LOX IMVI melanoma
SK-MEL-28 melanoma = tested on: SK-MEL-28 melanoma

Measured: growth

CC(C)N(CCOc1ccc(-c2nc3sccn3c2-c2ccnc(S(C)(=O)=O)n2)cc1)C(C)C
inactive: DU-145 prostate 99.9% | K-562 leukemia 62.9% | MALME-3M melanoma 102% | MDA-MB-231 breast 75.4% | RXF 393 renal 93.2% | SF-268 CNS 96.3% | SF-295 CNS 108% | SF-539 CNS 95.4% | UACC-257 melanoma 78.4% | M14 melanoma 112% | HCT-15 colon 92.8% | HT29 colon 60.3% | SNB-75 CNS 83.5% | SNB-19 CNS 107% | U251 CNS 91.4% | PC-3 prostate 62.5% | SK-MEL-5 melanoma 39.2% | UACC-62 melanoma 83.9% | LOX IMVI melanoma 72.7% | SK-MEL-28 melanoma 104%

COc1ccc(C(=O)c2ccccc2CN2C(=O)c3ccccc3C2=O)cc1
inactive: DU-145 prostate 110% | K-562 leukemia 96.5% | MALME-3M melanoma 98.6% | MDA-MB-231 breast 109% | RXF 393 renal 107% | SF-268 CNS 102% | SF-295 CNS 100% | SF-539 CNS 108% | UACC-257 melanoma 104% | M14 melanoma 104% | HCT-15 colon 112% | HT29 colon 99.7% | SNB-75 CNS 92% | PC-3 prostate 89.6% | SK-MEL-5 melanoma 100% | UACC-62 melanoma 97.2% | LOX IMVI melanoma 94.3% | SK-MEL-28 melanoma 114%

CS(=O)(=O)c1nccc(-c2c(-c3cccc(OCCN4CCOCC4)c3)nc3sccn23)n1
inactive: DU-145 prostate 91.9% | K-562 leukemia 91.5% | MALME-3M melanoma 105% | MDA-MB-231 breast 67.9% | RXF 393 renal 89.2% | SF-268 CNS 107% | SF-295 CNS 104% | SF-539 CNS 81.3% | UACC-257 melanoma 110% | M14 melanoma 113% | HCT-15 colon 81.8% | SNB-75 CNS 75.9% | SNB-19 CNS 82.5% | U251 CNS 86.6% | PC-3 prostate 77.9% | SK-MEL-5 melanoma 84.5% | UACC-62 melanoma 89.1% | LOX IMVI melanoma 91.3% | SK-MEL-28 melanoma 99.3%

O=C(Nc1ccc2c(O)cc(S(=O)(=O)O)cc2c1)c1ccc([N+](=O)[O-])cc1
inactive: DU-145 prostate 99.7% | K-562 leukemia 99% | MALME-3M melanoma 99.8% | MDA-MB-231 breast 105% | RXF 393 renal 105% | SF-268 CNS 93.9% | SF-295 CNS 98.2% | SF-539 CNS 97% | UACC-257 melanoma 74.6% | M14 melanoma 94.6% | HCT-15 colon 99.3% | SNB-75 CNS 99.6% | SNB-19 CNS 95.8% | U251 CNS 84% | PC-3 prostate 83.1% | SK-MEL-5 melanoma 94.8% | UACC-62 melanoma 101% | LOX IMVI melanoma 95.1% | SK-MEL-28 melanoma 102%
